Measured values: ChEMBL document CHEMBL2218924, “A broad activity screen in support of a chemogenomic map for kinase signalling research and drug discovery” (Biochem J, 2013)

Key:
[1] = biological target: Tyrosine-protein kinase Fgr (Homo sapiens) (UniProt P09769); conditions: at 10 µM
[2] = biological target: Receptor-type tyrosine-protein kinase FLT3 (Homo sapiens) (UniProt P36888); conditions: at 1 µM
[3] = biological target: Receptor-type tyrosine-protein kinase FLT3 (Homo sapiens) (UniProt P36888); conditions: at 10 µM
[4] = biological target: Vascular endothelial growth factor receptor 3 (Homo sapiens) (UniProt P35916); conditions: at 1 µM
[5] = biological target: Vascular endothelial growth factor receptor 3 (Homo sapiens) (UniProt P35916); conditions: at 10 µM
[6] = biological target: Macrophage colony-stimulating factor 1 receptor (Homo sapiens) (UniProt P07333); conditions: at 1 µM
[7] = biological target: Macrophage colony-stimulating factor 1 receptor (Homo sapiens) (UniProt P07333); conditions: at 10 µM
[8] = biological target: Tyrosine-protein kinase Fyn (Homo sapiens) (UniProt P06241); conditions: at 1 µM
[9] = biological target: Tyrosine-protein kinase Fyn (Homo sapiens) (UniProt P06241); conditions: at 10 µM
[10] = biological target: T1, Mitogen-activated protein kinase kinase kinase kinase 2 (Homo sapiens) (UniProt Q12851); conditions: at 10 µM
T1 sequence (whole entry): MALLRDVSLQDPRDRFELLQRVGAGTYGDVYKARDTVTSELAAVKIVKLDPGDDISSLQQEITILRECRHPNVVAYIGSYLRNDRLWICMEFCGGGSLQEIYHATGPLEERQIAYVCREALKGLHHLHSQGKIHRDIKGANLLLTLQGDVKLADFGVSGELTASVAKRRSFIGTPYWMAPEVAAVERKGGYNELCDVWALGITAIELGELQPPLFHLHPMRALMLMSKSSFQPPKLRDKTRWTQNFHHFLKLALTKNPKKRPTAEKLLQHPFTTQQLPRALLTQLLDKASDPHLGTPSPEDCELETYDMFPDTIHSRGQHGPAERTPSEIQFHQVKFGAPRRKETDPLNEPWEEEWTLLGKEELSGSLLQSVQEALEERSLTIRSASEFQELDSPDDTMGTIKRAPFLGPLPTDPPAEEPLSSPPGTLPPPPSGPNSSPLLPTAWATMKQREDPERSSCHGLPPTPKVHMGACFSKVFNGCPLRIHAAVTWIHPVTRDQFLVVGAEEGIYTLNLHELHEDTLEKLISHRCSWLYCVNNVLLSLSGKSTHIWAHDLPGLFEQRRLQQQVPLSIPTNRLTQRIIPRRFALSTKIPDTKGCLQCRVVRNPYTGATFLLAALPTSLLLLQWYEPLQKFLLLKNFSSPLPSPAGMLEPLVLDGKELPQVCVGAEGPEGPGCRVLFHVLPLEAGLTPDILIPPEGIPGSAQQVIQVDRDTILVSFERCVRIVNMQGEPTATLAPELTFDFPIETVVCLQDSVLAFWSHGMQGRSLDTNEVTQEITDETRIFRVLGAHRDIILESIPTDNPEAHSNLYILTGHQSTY

[11] = biological target: Vascular endothelial growth factor receptor 1 (Homo sapiens) (UniProt P17948); conditions: at 1 µM
[12] = biological target: Vascular endothelial growth factor receptor 1 (Homo sapiens) (UniProt P17948); conditions: at 10 µM
[13] = biological target: T1, Mitogen-activated protein kinase kinase kinase kinase 2 (Homo sapiens); conditions: at 1 µM
[14] = biological target: G protein-coupled receptor kinase 6 (Homo sapiens) (UniProt P43250); conditions: at 10 µM
[15] = biological target: G protein-coupled receptor kinase 5 (Homo sapiens) (UniProt P34947); conditions: at 10 µM
[16] = biological target: Tyrosine-protein kinase Fer (Homo sapiens) (UniProt P16591); conditions: at 10 µM
[17] = biological target: Tyrosine-protein kinase Fes/Fps (Homo sapiens) (UniProt P07332); conditions: at 1 µM
[18] = biological target: Tyrosine-protein kinase Fes/Fps (Homo sapiens) (UniProt P07332); conditions: at 10 µM
[19] = biological target: Tyrosine-protein kinase Fgr (Homo sapiens) (UniProt P09769); conditions: at 1 µM
[20] = biological target: T2, Rhodopsin kinase GRK7 (Homo sapiens) (UniProt Q8WTQ7); conditions: at 1 µM
T2 sequence (whole entry): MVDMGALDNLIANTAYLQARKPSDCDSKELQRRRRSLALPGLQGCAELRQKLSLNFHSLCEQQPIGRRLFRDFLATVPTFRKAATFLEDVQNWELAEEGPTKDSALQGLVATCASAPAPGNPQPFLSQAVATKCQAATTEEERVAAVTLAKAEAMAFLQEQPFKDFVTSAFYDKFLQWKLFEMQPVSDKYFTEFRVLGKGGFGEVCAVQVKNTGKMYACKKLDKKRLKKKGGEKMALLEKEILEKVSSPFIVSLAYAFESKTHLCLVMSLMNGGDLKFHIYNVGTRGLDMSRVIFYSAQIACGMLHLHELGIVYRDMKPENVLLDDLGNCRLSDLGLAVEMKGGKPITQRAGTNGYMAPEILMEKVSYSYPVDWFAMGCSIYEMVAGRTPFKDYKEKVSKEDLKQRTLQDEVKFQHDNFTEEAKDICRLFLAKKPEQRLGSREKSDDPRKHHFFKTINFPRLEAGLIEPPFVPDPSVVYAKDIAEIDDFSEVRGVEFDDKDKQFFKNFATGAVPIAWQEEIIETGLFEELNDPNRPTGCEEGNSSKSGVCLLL

Sequence of Tyrosine-protein kinase Fyn (Homo sapiens) (P06241 2-537 limits assumed): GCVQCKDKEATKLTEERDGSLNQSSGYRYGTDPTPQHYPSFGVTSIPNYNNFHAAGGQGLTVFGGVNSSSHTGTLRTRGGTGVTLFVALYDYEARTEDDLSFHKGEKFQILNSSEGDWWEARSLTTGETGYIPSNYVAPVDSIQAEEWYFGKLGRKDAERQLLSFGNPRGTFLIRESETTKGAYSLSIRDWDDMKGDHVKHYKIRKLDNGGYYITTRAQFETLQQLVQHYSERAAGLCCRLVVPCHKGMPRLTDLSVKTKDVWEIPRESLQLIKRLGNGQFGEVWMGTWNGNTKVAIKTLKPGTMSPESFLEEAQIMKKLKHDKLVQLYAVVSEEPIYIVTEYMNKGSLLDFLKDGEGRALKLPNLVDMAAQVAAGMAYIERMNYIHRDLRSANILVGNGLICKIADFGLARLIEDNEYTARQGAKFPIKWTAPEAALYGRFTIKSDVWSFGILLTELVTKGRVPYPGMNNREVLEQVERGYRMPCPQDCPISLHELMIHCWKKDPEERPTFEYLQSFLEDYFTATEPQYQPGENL
Sequence of Tyrosine-protein kinase Fgr (Homo sapiens) (P09769 2-529 limits assumed): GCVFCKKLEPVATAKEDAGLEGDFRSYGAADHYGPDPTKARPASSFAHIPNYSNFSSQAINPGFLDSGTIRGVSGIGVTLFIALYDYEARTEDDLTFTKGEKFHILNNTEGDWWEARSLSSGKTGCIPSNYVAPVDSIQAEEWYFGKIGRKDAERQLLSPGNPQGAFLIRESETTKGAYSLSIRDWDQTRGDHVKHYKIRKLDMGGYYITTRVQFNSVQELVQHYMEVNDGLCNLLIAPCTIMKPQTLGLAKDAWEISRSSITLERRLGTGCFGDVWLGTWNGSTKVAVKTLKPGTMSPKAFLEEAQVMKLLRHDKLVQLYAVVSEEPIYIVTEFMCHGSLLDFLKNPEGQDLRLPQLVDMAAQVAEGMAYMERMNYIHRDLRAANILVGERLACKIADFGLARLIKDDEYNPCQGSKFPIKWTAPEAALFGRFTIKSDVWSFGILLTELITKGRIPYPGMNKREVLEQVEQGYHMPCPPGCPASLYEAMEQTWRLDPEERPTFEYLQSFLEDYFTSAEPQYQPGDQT
Sequence of G protein-coupled receptor kinase 6 (Homo sapiens) (P43250 whole entry, looked up): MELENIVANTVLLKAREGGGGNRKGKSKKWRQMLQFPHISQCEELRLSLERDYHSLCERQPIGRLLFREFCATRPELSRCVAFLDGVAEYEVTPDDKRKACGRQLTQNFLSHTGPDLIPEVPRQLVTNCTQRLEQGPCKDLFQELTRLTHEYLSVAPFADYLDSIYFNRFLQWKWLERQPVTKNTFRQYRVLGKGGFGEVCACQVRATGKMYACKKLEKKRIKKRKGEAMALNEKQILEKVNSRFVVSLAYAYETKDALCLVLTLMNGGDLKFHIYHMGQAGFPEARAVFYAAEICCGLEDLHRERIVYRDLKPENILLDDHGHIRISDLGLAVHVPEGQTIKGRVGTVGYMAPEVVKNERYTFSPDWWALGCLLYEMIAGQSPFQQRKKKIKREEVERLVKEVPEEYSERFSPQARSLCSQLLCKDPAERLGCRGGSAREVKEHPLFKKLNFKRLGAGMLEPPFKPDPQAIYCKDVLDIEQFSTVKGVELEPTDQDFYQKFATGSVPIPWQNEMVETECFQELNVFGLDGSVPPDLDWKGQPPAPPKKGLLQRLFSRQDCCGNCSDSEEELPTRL
Sequence of Tyrosine-protein kinase Fes/Fps (Homo sapiens) (P07332 whole entry): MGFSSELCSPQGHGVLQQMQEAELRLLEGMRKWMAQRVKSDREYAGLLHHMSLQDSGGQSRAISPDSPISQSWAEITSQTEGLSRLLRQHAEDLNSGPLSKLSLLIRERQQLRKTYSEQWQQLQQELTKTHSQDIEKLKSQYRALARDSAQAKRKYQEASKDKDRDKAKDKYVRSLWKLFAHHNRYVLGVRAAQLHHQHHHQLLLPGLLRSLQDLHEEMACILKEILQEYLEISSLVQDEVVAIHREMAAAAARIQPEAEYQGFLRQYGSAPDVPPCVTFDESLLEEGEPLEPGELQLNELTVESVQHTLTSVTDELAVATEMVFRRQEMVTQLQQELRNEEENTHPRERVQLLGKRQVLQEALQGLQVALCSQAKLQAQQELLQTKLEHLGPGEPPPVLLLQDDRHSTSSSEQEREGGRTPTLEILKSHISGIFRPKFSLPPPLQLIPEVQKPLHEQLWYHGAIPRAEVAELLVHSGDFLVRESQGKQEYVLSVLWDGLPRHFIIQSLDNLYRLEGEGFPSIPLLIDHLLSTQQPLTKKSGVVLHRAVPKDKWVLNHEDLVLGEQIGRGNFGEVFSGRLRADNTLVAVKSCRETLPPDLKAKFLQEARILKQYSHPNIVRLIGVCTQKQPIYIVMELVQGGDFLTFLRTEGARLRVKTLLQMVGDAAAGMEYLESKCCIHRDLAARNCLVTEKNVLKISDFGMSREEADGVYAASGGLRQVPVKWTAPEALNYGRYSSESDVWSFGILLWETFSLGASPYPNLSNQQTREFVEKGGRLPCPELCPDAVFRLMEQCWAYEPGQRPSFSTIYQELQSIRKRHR
Sequence of G protein-coupled receptor kinase 5 (Homo sapiens) (P34947 whole entry, looked up): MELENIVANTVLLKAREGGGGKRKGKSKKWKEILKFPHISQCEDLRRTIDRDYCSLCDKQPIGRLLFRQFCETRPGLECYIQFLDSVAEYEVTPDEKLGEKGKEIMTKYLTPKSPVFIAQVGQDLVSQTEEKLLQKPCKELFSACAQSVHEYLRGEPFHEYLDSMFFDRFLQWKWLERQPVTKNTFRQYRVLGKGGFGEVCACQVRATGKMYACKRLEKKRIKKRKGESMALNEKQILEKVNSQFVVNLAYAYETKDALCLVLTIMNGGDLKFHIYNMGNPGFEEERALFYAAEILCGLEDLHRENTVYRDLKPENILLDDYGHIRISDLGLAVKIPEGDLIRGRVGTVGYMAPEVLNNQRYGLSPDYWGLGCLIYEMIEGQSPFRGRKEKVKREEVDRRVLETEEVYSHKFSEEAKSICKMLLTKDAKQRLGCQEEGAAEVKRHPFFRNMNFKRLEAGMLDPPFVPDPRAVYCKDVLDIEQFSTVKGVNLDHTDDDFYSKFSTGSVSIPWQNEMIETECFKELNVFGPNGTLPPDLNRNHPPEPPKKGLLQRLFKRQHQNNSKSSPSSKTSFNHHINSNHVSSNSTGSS
Sequence of Receptor-type tyrosine-protein kinase FLT3 (Homo sapiens) (P36888 whole entry): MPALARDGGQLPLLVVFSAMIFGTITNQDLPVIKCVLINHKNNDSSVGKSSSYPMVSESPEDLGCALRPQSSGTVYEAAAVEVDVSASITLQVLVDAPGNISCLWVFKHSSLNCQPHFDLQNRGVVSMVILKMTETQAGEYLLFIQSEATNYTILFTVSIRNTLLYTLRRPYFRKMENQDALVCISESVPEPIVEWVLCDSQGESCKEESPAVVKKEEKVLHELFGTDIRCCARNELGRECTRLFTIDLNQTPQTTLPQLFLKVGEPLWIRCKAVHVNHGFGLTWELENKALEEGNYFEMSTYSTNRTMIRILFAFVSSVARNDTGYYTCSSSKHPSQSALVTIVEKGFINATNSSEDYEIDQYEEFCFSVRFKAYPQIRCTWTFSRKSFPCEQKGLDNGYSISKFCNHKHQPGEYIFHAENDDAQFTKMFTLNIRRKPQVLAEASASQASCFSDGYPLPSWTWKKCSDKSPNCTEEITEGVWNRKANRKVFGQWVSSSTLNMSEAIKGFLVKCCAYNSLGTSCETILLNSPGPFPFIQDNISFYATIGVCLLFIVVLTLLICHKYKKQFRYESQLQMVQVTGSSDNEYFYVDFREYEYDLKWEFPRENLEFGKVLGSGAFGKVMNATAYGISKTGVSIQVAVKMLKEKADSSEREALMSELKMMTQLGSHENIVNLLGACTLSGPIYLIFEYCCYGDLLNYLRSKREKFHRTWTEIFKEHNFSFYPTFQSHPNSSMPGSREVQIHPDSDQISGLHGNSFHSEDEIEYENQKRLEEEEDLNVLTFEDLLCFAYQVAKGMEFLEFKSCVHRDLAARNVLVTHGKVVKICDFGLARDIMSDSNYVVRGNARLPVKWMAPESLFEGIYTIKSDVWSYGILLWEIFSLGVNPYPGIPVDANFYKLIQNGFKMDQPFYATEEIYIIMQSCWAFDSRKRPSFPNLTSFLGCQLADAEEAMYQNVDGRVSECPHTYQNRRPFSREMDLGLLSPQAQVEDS
Sequence of Macrophage colony-stimulating factor 1 receptor (Homo sapiens) (P07333 whole entry): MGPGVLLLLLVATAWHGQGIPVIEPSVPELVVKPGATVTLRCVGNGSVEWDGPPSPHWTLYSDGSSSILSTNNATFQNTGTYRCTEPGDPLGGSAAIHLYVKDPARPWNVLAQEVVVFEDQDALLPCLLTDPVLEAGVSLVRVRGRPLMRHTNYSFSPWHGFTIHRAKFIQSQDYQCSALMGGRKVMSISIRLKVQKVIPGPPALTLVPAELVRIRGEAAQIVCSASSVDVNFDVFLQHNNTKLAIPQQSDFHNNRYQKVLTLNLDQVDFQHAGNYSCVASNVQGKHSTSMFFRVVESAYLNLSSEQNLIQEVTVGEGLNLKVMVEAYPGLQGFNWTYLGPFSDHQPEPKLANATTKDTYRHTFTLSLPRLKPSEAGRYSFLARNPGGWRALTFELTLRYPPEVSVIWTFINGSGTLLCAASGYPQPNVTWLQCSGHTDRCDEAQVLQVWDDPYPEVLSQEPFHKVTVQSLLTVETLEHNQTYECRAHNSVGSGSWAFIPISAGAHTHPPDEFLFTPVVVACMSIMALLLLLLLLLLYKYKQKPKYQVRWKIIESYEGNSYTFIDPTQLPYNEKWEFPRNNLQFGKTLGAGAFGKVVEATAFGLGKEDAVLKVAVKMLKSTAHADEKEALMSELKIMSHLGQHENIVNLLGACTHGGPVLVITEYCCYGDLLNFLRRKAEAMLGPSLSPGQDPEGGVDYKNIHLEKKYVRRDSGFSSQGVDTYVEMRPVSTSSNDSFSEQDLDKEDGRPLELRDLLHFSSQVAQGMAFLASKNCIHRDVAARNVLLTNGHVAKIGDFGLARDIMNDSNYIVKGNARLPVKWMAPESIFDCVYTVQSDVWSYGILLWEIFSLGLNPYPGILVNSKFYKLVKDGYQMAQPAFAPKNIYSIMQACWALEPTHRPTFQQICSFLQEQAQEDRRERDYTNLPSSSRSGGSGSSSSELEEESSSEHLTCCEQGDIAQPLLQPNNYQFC

Compound	residual activity [1] [%]	residual activity [2] [%]	residual activity [3] [%]	residual activity [4] [%]	residual activity [5] [%]	residual activity [6] [%]	residual activity [7] [%]	residual activity [8] [%]	residual activity [9] [%]	residual activity [10] [%]	residual activity [11] [%]	residual activity [12] [%]	residual activity [13] [%]	residual activity [14] [%]	residual activity [15] [%]	residual activity [16] [%]	residual activity [17] [%]	residual activity [18] [%]	residual activity [19] [%]	residual activity [20] [%]
Fc1ccc(-c2nc3n(c2-c2ccncc2)CCS3)cc1	97	98	82	89	43	90	84	92	83	83										
Nc1ncnc2c1cnn2-c1ccccc1	85	95	55	99	82		67	79	58		96	88	100	93						
O=c1c(-c2ccc(F)cc2)c(-c2ccncc2)[nH]n1-c1ccc(Cl)cc1	65				20		61		66		100	50		100	100					
CC(C)(C)c1nc2c3ccc(F)cc3c3c(=O)[nH]ccc3c2[nH]1		45	26	28	16	54	18			11			19	68	66	27				
O=C(Nc1nc2ccccc2n1CCN1CCOCC1)c1cccc([N+](=O)[O-])c1		38	29	36	40	8	5			67			70		85		101	74	102	
CCOC(=O)c1c(C)[nH]c(/C=C2\C(=O)Nc3ccccc32)c1C	74	6	9	1	3	20	9	87	99	77	38	15	89	94			119	80	87	
O=C1Nc2ccc(Cl)cc2/C1=C/c1cc(Cl)c(O)c(Cl)c1	42	21	1	3	1	7	1	67	25	14	55	1	46	82					96	91
O=C(Nc1ccc(Cl)cc1)c1ccccc1NCc1ccncc1			65	0	0	1	0	102	70	58	0	2				101				
Nc1nccc(-c2c(-c3ccc(F)cc3)ncn2C2CCNCC2)n1	25			69	10					61			82							
COc1cc2nccc(Oc3ccc(NC(=O)Nc4cc(C)on4)c(Cl)c3)c2cc1OC	4			-1	-1	0	0	5	1	17			47		104		78	46	8	105
NC(=O)c1cccc(-c2cc(Nc3ccc(OC(F)(F)F)cc3)ncn2)c1		97	93	90	81	74	73		78	88				100			125	99		
O=C1NC(=O)c2c1c1c3ccccc3[nH]c1n1cncc21	45	18	5	0	2	26	23	51	42	53	16	3	58	75	70		79	56	75	84
O=C(NC(NC(=S)Nc1ccc(F)c([N+](=O)[O-])c1)C(Cl)(Cl)Cl)C(c1ccccc1)c1ccccc1 (stereo not given)		99	82	93	76	89	71	104	58	74			88	87	100	103				86
O=C1Cc2c([nH]c3ccc([N+](=O)[O-])cc23)-c2ccccc2N1	48	30	20	29	32	33	26	20	0	5	49	24	2				35	43	40	
CCOc1nc(NC(=O)Cc2cc(OC)ccc2OC)cc(N)c1C#N					64		53			72										
CN([C@@H](Cc1ccc(OS(=O)(=O)c2cccc3cnccc23)cc1)C(=O)N1CCN(c2ccccc2)CC1)S(=O)(=O)c1cccc2cnccc12			76																	
COc1ccc(COc2ccc(Cc3cnc(N)nc3N)cc2OC)cc1					115					63										
CSc1nc(-c2ccc(F)cc2)c(-c2ccnc(NC(C)c3ccccc3)c2)[nH]1 (stereo not given)	71	86	83	97	64		41	87	69	56		80	75		91		102	87	84	
N#C/C(=C\c1ccc(O)c(O)c1)C(=O)NCc1ccccc1	82					67	81		80	85							124	76		
O=C1NC(=O)C(c2cn(CCCn3ccnc3)c3ccccc23)=C1Nc1ccccc1	59	14	0	58	9	66	40			13	51	11	54	59	30	52				75
Nc1nc(Nc2ccc(S(N)(=O)=O)cc2)nn1C(=O)c1c(F)cccc1F	20		5	1	0	30	7	51	10	6	18	2	33		24	55			63	55
